# Most compounds without a hit are left out; they make up all but 1.2% or so of the library.
# Eya2 phos inh: Eya2 (human) phosphatase inhibition | O00167 | recombinant Eya2, OMFP fluorescence dephosphorylation (OMFP is methylfluorescein phosphate) | Potency, µM (series often up to 76.9 µM), without a hit: top-dose activity, negative = inhibition, hits mostly inhibitors | hit rate 0.006% among 330,000 | AID 488837; note: potency is the fitted concentration of half-maximal effect
#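 Eya2 (0.2 uM) preincubated 10 min at ambient with compound, then OMFP substrate added at 50 uM; 10 min reaction in 50 mM HEPES pH 7.5, 50 mM NaCl, 5 uM MgCl2, 0.05% BSA, 1 mM DTT. Fluorescence read at Ex 485/Em 525 nm.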
# CtBP-E1A blk: CtBP/E1A binding inhibition; AlphaScreen GST-E1A/His-CtBP binding, 1536-well; hits give low values; activity change, % (no concentration beside the values); hit rate 0.49% among 340,000; in the data active = activity change below about -65%; inconclusive = mostly about -30% to -63%
#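 AlphaScreen with 125 nM GST-E1A and 125 nM His-CtBP (5X stocks) in Tris pH 8.0, 300 mM NaCl, BSA, Tween 20, TCEP. Compounds preincubated 2 h at 37 deg C, then glutathione donor/nickel acceptor beads added for 1 h at 37 deg C in dark.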
# USP2a block: inhibitors of human ubiquitin-specific protease USP2a. USP2 core, Ub-CHOP2 coupled fluorogenic reporter, 485/531. Potency, µM (series often up to 38.3 µM), inactives show at the highest dose activity change, negative = inhibition, usual class: inhibitors. hit rate 0.01% among 330,000. O75604;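 note: potency is the fitted concentration of half-maximal effect; plate controls were DMSO wells for no effect and full inhibition by NEM control for full effect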
# Target sequence (O75604 whole entry, looked up): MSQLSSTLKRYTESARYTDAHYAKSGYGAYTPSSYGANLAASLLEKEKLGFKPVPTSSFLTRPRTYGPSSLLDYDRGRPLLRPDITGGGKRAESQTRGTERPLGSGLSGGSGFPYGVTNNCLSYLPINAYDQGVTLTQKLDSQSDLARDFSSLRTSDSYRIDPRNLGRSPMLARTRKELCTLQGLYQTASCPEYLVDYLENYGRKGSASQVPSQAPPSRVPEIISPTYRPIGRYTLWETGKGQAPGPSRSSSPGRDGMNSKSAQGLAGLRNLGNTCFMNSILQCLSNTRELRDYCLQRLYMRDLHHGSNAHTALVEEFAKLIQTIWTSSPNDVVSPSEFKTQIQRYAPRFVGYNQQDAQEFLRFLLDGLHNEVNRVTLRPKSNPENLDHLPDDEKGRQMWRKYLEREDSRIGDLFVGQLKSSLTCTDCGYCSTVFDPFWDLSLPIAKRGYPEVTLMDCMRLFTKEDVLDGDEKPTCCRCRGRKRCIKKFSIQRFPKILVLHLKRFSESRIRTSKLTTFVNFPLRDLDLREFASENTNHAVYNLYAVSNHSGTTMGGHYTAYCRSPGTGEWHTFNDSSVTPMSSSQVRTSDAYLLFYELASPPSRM
#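 Cell-free coupled assay: 10nM USP2 core preincubated 30min RT with compound in Tris-HCl pH 8.0/CaCl2/CHAPS buffer, then 25nM Ub-CHOP2 and 25nM reporter substrate; fluorescence (Ex 485/Em 531) read after 60min RT, normalized to NEM inhibition, concentration-response curves fitted.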
# L3MBTL1 inh: L3MBTL1 (human) inhibition. Q9Y468. AlphaScreen L3MBTL1–H3K9me1 peptide binding. Potency, µM (doses to about 57.1 µM), inactives show at the top dose activity, negative = inhibition, actives largely listed as inhibitors. hit rate 0.66% among 230,000; note: potency is the fitted concentration of half-maximal effect; nearly all actives have a fitted effect of over 60% in size
#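 AlphaScreen proximity signal between nickel-chelate acceptor and streptavidin donor beads (final 10 ug/mL) reports binding of 50 nM L3MBTL1 to 75 nM biotin-H3 K9me1 peptide; complex incubated with compounds 30 min at room temperature; cefsulodin titration as control.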
# Six1-Eya2 blk: inhibitors of human Six1/Eya2 interaction; activity change, % (test concentration not listed); AlphaScreen GST-Six1/His-Eya2 binding, biochemical; hits give low values; hit rate 0.56% among 360,000; in the data active = activity change below about -65%; inconclusive = mostly about -30% to -63%
#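 GST-Six1 + His-Eya2 (5X stock: 250/500 nM); Tris pH 8.0, 300 mM NaCl, 0.05% BSA, 0.02% Tween 20; GSH donor/Ni acceptor beads; 1 h 37 °C dark; AlphaScreen readout.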
# uPA surface inh: inhibitors of cell surface uPA generation; cell surface uPA generation assay, qHTS; Potency, µM (doses to about 38.3 µM), inactives show top-dose activity change, negative = inhibition, usual class: inhibitors; hit rate 0.31% among 330,000; active = well fitted inhibition curve with a large enough effect; inconclusive = small, poorly fitted or top-dose-only effect; inactive = no such curve, though single readings can be large or run the other way; tested in mouse RAW 264.7 cells; note: potency is the fitted concentration of half-maximal effect; nearly all actives have a fitted effect of over 55% in size
# Starred values were filed as active, the others as inactive; ? = inconclusive; nt = no result given; [ ] = another dose, or the depositor's remark. Unless noted, calls come from the whole dose curve; as a rule, active = well fitted curve in the direction sought with a large enough effect; inconclusive = small, poorly fitted or top-dose-only effect, or another doubt; inactive = no such curve, though single readings can be large; an effect the other way counts as inactive or inconclusive. Unless noted, % is set by controls: 0 for no effect and ±100 for the full control effect.
SMILES,Eya2 phos inh,CtBP-E1A blk,USP2a block,L3MBTL1 inh,Six1-Eya2 blk,uPA surface inh
O=C1NC[C@@H](CCCCN2CCN(CCC3CCCCC3)C(=O)C2=O)N(CC2CCCCC2)C1=O,nt,-1,nt,nt,-2,nt
O=C(O)CCCNc1cc(N2CCN(C(=O)c3ccco3)CC2)c2noc3c2c1C(=O)c1ccccc1-3,-6%,?,8%,nt,?,-3%
O=C(NCCCn1ccnc1)C(=O)NCC1OCCN1S(=O)(=O)c1ccc2c(c1)OCCO2 (centres undefined),-8%,-12,3%,nt,-24,-5%
COc1cccc(C(=O)C2=NN(C(C)=O)CC2c2ccco2)c1 (centres undefined),?,-15,-6%,nt,-2,-8%
O=C(O)CCn1cc(/C=C\C(=O)c2ccc(Cl)cc2)c(-c2cccc(Br)c2)n1,-5%,0,-2%,2%,-5,-5%
O=C(Nc1ccc(S(=O)(=O)NC2=NCCCCC2)cc1)c1ccc([N+](=O)[O-])s1,12%,-5,0%,-3%,-3,10µM*
O=C(CNC(=O)c1ccc(-c2ccccc2)cc1)Nc1ccc(S(=O)(=O)Nc2ncccn2)cc1,-9%,nt,0%,0%,-4,-21%
COc1cc(OC)c(C(=O)C=Cc2ccc(OC)c(OC)c2)c(OC)c1,nt,-12,nt,nt,-8,-13%
CC(C)C[C@H]1CN(CCCC[C@H]2CNC(=O)C(=O)N2CC2CCCCC2)C(=O)C(=O)N1CCC1CCCCC1,nt,5,nt,nt,4,nt
CC(C)C(=O)N1CCC1(C)C(=O)NS(=O)(=O)c1cccs1 (centres undefined),nt,9,nt,nt,-1,nt
COc1cccc(/C=N/NC(=O)C[n+]2ccccc2)c1O,-2%,-88*,1%,16µM*,-87*,1%
O=C1NC(=S)S/C1=C\c1ccc(SCc2ccco2)o1,5%,-11,3%,3.5µM*,?,?
COc1cccc(N=Nc2c(N)[nH][nH]c2=O)c1,-8%,-15,4%,-8%,-16,-5%
CC(OC(=O)Cc1ccccc1[N+](=O)[O-])C(=O)Nc1ccc(Cl)cn1 (centres undefined),-10%,-13,0%,-6%,-4,3%
CC(C)CN(C(=O)/C=C/c1nc2ccccc2s1)C1CCS(=O)(=O)C1 (centres undefined),-4%,-1,3%,-15%,4,-6%
O=C(Nc1ccc2c(c1)OCCO2)NC1(C(F)(F)F)Oc2ccccc2O1,0%,-3,0%,nt,6,2.5µM*
Oc1ccccc1/C=N/Nc1nc2ccccc2o1,4%,-77*,-1%,-11%,-72*,1%
O[C@@H]1[C@@H](O)C=C2CCN3Cc4cc5c(cc4[C@H]1C23)OCO5 (some centres undefined),10%,-4,0%,3%,-2,1µM*
CC(=NNC(=S)Nc1cccc(Cl)c1)c1ccccn1,nt,-96*,nt,nt,-91*,-9%
CCCCC(=O)c1ccc(O)cc1,-5%,5,0%,nt,6,-5%
Cc1ccnc(NC(=O)C2CCN(S(=O)(=O)c3ccc(Cl)c(C(F)(F)F)c3)CC2)c1,23%,-24,0%,-5%,6,1%
Cc1ccc(Nc2cc(C)nn2-c2nc(C)cc(=O)[nH]2)cc1,-2%,-81*,-1%,2%,-82*,-10%
Cc1ccc(S(=O)(=O)Nc2ccc(O)c3ncccc23)cc1,3%,-93*,-1%,nt,-91*,7.9µM*
COC(=O)C[C@H]1C[C@H]2c3cc(NC(=O)Nc4ccc(C(F)(F)F)cc4)ccc3O[C@H]2[C@@H](CO)O1,nt,-18,nt,nt,-5,nt
Cc1nc([N+](=O)[O-])cn1Cc1cccc2ccccc12,7%,9,-3%,5%,-1,-15%
SMILES,Eya2 phos inh,CtBP-E1A blk,USP2a block,L3MBTL1 inh,Six1-Eya2 blk,uPA surface inh
CN(C)c1ccc(N=Nc2ccccc2C(=O)OCC(=O)N2CCCCCC2)cc1,-7%,-66*,-4%,?,-74*,-19%
C[n+]1cccc2cccc([O-])c21,-10%,nt,2%,28µM*,-13,8%
COc1ccc(Cl)cc1NC(=O)Nc1ccccc1SC,-11%,5,4%,-5%,4,14%
COC(=O)c1cc2nc(-c3ccc(OC)c(OC)c3)cc(C(F)(F)F)n2n1,3%,-13,1%,-1%,-10,-13%
COCCCNC(=O)c1cccc(S(=O)(=O)N2CC3(C)CC2CC(C)(C)C3)c1 (centres undefined),17%,0,0%,-1%,-7,6.3µM*
Oc1ccc(CN2CCN(Cc3ccccc3)CC2)c2cccnc12,-3%,-98*,1%,-2%,-93*,-8%
Cc1nc2ccccc2c(=O)n1/N=C/c1ccc2ccccc2c1O,-3%,-8,-2%,32µM*,?,-17%
COc1ccc(/C=C/C(=O)OCC(=O)N2CCCCCC2)cc1OC,6%,3,3%,3%,-6,-3%
COC(=O)C[C@H]1c2ccccc2S(=O)(=O)N1Cc1ccc(OC)cc1,nt,nt,nt,nt,5,-8%
O=C(CNC(=O)c1ccncc1)N/N=C/c1ccc(O)cc1O,-1%,nt,1%,-29%,-90*,7%
O=C(N/N=C/c1c(O)ccc2ccccc12)c1cccnc1,9%,-92*,12%,nt,-67*,-15%
O=C(CNCc1ccccn1)Nc1cc(S(=O)(=O)N2CCCCC2)ccc1Cl,1%,-88*,0%,nt,-86*,-1%
CCCCOc1ccc(NC(=O)CSc2cccc3cccnc23)cc1,-5%,-88*,-1%,-5%,?,-5%
O=C(N/N=C/c1cc2c(cc1Br)OCO2)c1cccnc1,2%,-10,1%,nt,-3,-7%
CCN1/C(=C/c2ccc3ccccc3[n+]2CCCS(=O)(=O)[O-])C=Cc2cc(C)ccc21,0%,?,-1%,nt,-21,-6%
O=c1cc(-c2ccccc2)[nH]n1-c1nc2ccccc2[nH]1,20%,-77*,-24%,?,-81*,-4%
CCC(=O)NC(c1ccc(C)cc1)c1cc([N+](=O)[O-])c2cccnc2c1O (centres undefined),1%,-87*,0%,22µM*,-85*,-15%
COc1cc([N+](=O)[O-])cc(/C=N/NC(=O)c2cncc(Br)c2)c1O,5%,-90*,3%,?,-93*,4%
COc1cc(OC)c2c(-c3cccc(-c4ccc(CO)cc4)c3)cc(=O)oc2c1,-15%,-10,2%,-10%,-8,0.89µM*
Cc1ccc(/C=N/NC(=O)c2ccc3c(c2)OCCO3)s1,8%,-8,5%,?,5,-4%
C[C@@H]1CN([C@@H](C)CO)C(=O)c2cc(NS(=O)(=O)c3ccc(F)cc3)ccc2O[C@@H](C)CCCCO[C@H]1CN(C)C(=O)NC1CCCCC1,nt,-3,nt,nt,3,nt

# Bioassay records from PubChem.
